Experimental findings from PubChem BioAssay AID540333 (Southern Research Specialized Biocontainment Screening …, 2011) are described below.

Screen size: about 10,000 compounds; about 320 (3.2%) were called active. No stated cut-off is given here; in the data, active means CPE inhibition mostly above about 9.1% (no sharp cut-off); inactive means mostly below about 7.2%. The full list was thinned out, with actives kept by preference.

The experiment is described as follows: Dengue virus cytopathic effect inhibitors, cell-based, CPE readout, HTS (AID 540333). The following applies: Dengue virus CPE inhibition in host cells, at 20 µM; stronger effect = higher value. For orientation: Protection from cytopathic effect is a common read-out in antiviral testing.
As for `COc1cc(SC)ccc1C(=O)NCCc1ccccc1`, the CPE inhibition was 0.785% (inactive). With `CCn1cc([N+](=O)[O-])c(C(=O)N2N=C(c3ccc(OC)cc3OC)CC2c2ccccc2O)n1` (configuration not stated) the figure was 0.7% (inactive). With `NNC(=O)c1ccc(COc2cccc3ccccc23)cc1` the figure was 0.845% (inactive). With `Cc1ccccc1CSCC(=O)Nc1ccccc1-c1ccccc1` the figure was 2.64% (inactive); with `CCOC(=O)c1ccc(NC(=O)c2c(N)n(Cc3ccccc3)c(=O)[nH]c2=O)cc1`, “inactive”. Turning to `Cc1cc2cc(CN(Cc3cccs3)C(=S)NCC3CCCO3)c(=O)[nH]c2cc1C` (configuration not stated), the CPE inhibition was 18.4% (active). Regarding `CCCCCCCNC(=O)C1(CC2CC(c3cccc(Br)c3)=NO2)CCN(C(=O)C2(C)CC2)CC1` (configuration not stated), the CPE inhibition was 2.1% (inactive). Under `CC1CCCN(c2ccc(C(=O)NCc3ccc4c(c3)OCO4)cc2[N+](=O)[O-])C1` (configuration not stated) stands 0.66% (inactive); under `CCN(CC)S(=O)(=O)c1ccc2oc(C(=O)N3CCc4ccccc4C3)c(C)c2c1`, 0.865% (inactive); under `COC(=O)c1c(NC(NC(=O)C(C)C)C(Cl)(Cl)Cl)sc2c1CCC2` (configuration not stated), 13.8% (active).

As for `CC(C)(C)c1ccc(C(=O)NCc2nnc(SCC(=O)N3CCCc4ccccc43)n2-c2ccccc2)cc1`, the CPE inhibition was 5.59% (inactive).

As for `Cc1c(Cl)cccc1NC(=O)COC(=O)c1c2c(nc3ccccc13)CCN(Cc1ccccc1)C2`, the CPE inhibition is 0.23% (inactive).

In the case of `Cc1ccc(O)c(-c2cc(C(=O)Nc3ccc(S(=O)(=O)Nc4nc(C)cc(C)n4)cc3)[nH]n2)c1`, the CPE inhibition entry is “inactive”. With `COc1cccc(C(=O)NC(=S)Nc2ccc(N(C)C)cc2)c1` the entry was “inactive”; with `O=C1c2ccccc2NC(c2ccc(-c3cccc([N+](=O)[O-])c3)o2)N1O` (configuration not stated), 0.135% (inactive).

Regarding `Cn1c(C=O)c(C#Cc2ccccc2)c2ccccc21`, the CPE inhibition result was “inactive”. Under `CCCS(=O)(=O)Nc1c(OC)ccc2c1c(C(=O)OCC)c(C)n2C` stands “inactive”.

Regarding `CN(c1ccccc1)S(=O)(=O)c1cccc(NC(=O)CSc2ncc(C(F)(F)F)cc2Cl)c1`, the CPE inhibition is 22.4% (active).

Regarding `CCOC(=O)c1c(NC(=O)CN2C(=O)NC3(CCCCC3)C2=O)sc(C)c1-c1ccc(C)cc1`, the CPE inhibition is 9.96% (inactive). Under `CCOC(=O)C1=NNC2(c3ccc(Cl)cc3)C(=O)N(c3ccc(C)cc3)C(=O)C12` (configuration not stated) stands “inactive”; under `CC12CCC(C(=O)N(c3ccc(Cl)cc3)C1=O)C2(C)C` (configuration not stated), “inactive”; under `CCN1C(=O)[C@H]2[C@@H](c3ccc(C)cc3)N3C(=O)N(c4ccc(OC)cc4)C(=O)[C@@]3(CC)[C@H]2C1=O`, 0.62% (inactive). In the case of `Cc1cc(Br)ccc1SCC(=O)OCC(=O)NC(C)c1ccccc1` (configuration not stated), the CPE inhibition is 0.13% (inactive).

Consider `COc1ccc(CC(=O)NNc2ncnc3c2cnn3-c2ccc(C)cc2)cc1OC`, for which the CPE inhibition is 2.76% (inactive). Under `CCn1cc(Cl)c(C(=O)N2N=C(c3ccc4ccccc4c3)CC2c2ccccc2O)n1` (configuration not stated) stands 10% (active); under `CCNC(=S)N(CCc1cccc(C)c1)Cc1cc2cc(OC)c(OC)cc2[nH]c1=O`, 5.32% (inactive). As to `COc1cc(C(=O)Nc2nc(-c3ccc(Cl)cc3)c(C)s2)ccc1OCC(=O)Nc1ccc(F)cc1`, the CPE inhibition is 6.33% (inactive). For the compound `CCCCCC(=O)Nc1nc(C)c(-c2csc(Nc3cc(Cl)ccc3C)n2)s1`, the CPE inhibition result is “inactive”.

Consider `Cc1ccc(C)c2[nH]c(=O)c(C(c3nnnn3C(C)(C)C)N3CC=C(c4ccc(F)cc4)CC3)cc12` (configuration not stated), for which the CPE inhibition is 26.9% (active). Turning to `CN(C)S(=O)(=O)c1cccc(NC(=O)COC(=O)/C=C/c2ccco2)c1`, the CPE inhibition entry was “inactive”. Under `CCOC(=O)N1CCN(C(=O)COc2cccc3c2CCN(Cc2ccc(F)cc2)C3=O)CC1` stands 0.16% (inactive); under `Cn1nccc1C(=O)Nc1ccn(C23CC4CC(CC(C4)C2)C3)n1`, 1.19% (inactive); under `COC(=O)c1cc([N+](=O)[O-])ccc1N1CCN(Cc2ccccc2)CC1`, 0.06% (inactive). Under `COc1ccc(C(=O)/C(C#N)=N/Nc2ccccc2[N+](=O)[O-])cc1` stands 1.92% (inactive); under `N#Cc1ccc(C(=O)Nc2cc(S(=O)(=O)Nc3ccc(Cl)cc3)ccc2N2CCCCC2)cc1`, 7.53% (active). Under `COc1ccc(C)cc1NC(=O)C(OC(=O)c1cc(C)oc1C)c1ccccc1` (configuration not stated) stands 1.23% (inactive).

Consider `CC(/C=C/c1ccccc1F)=N\NC(=O)C(C)C`, for which the CPE inhibition is 1.25% (inactive). With `COC(=O)c1cnn(-c2nc(OC)cc(OC)n2)c1C`, the CPE inhibition is 0.205% (inactive). With `CCn1c(C)nc2cc(C(=O)NNC(=S)Nc3ccc(Cl)cc3Cl)ccc21` the entry was “inactive”; with `O=S(=O)(NC1CCCCC1Sc1ncccn1)c1ccccc1` (configuration not stated), “inactive”; with `O=C(COC(=O)CNS(=O)(=O)c1ccc2ccccc2c1)Nc1ccccc1Sc1ccccc1`, “inactive”. Under `O=[N+]([O-])c1cc2oc3c(c2c(C=NCc2ccncc2)c1O)CCCC3` stands 1.15% (inactive). `Cc1ccc(NP(=O)(c2ccc(N(C)C)cc2NC(=O)c2cccs2)N2CCOCC2)cc1` (configuration not stated): the CPE inhibition is 2.19% (inactive). `Cc1cc(-c2n[nH]c(=S)n2/N=C/c2cc([N+](=O)[O-])ccc2Cl)n[nH]1`: the CPE inhibition was 10.9% (active).

Consider `O=C(Oc1ccccc1C(=O)Nc1ccccc1)c1ccccc1Br`, for which the CPE inhibition was 1.84% (inactive).

Take `Cc1ccc(-c2cc3c(n2-c2ccc(C(=O)O)cc2)CCCC3=O)cc1`: the CPE inhibition entry is “inactive”.

As to `COCCCN(C(=S)Nc1cc(Cl)cc(Cl)c1)C(C)c1ccncc1` (configuration not stated), the CPE inhibition was 16.4% (active).

As to `CCC(=O)NC(c1ccccc1Cl)c1c(O)ccc2ccccc12` (configuration not stated), the CPE inhibition is 4.07% (inactive). With `CC1CN(CC(=O)Nc2ccccc2Sc2ccccc2)CC(C)O1` (configuration not stated) the figure was 0.145% (inactive).

For `COc1cc(/C=C/C(=O)N(Cc2ccccc2)c2ccccn2)cc(OC)c1OC`, the CPE inhibition entry is “inactive”.

Take `CCn1c(SCC(=O)Nc2ncc(C(F)(F)F)cc2Cl)nnc1-c1cccc(C)c1`: the CPE inhibition was 0.415% (inactive).

Regarding `CCCOP(=O)(c1ccc(N(C)C)cc1)C(Nc1ccccc1)c1ccc(N(C)C)cc1` (configuration not stated), the CPE inhibition is 0.64% (inactive).

In the case of `CC(C)c1ccccc1NC(=O)COC(=O)c1ccc(Cl)c(S(=O)(=O)N2CCCCCC2)c1`, the CPE inhibition is 0.87% (inactive). As for `CC(=O)Nc1ccc(S(=O)(=O)NCCSCc2cccc(Cl)c2)cc1`, the CPE inhibition was 1.06% (inactive). Under `S=C(NCCc1ccccc1)Nc1ccc(Br)cc1` stands 3.17% (inactive); under `Cc1cccc(-n2c(C)cc(/C=C3\C(=N)N4N=C(CC(C)C)SC4=NC3=O)c2C)c1`, 0.575% (inactive); under `CC1CCCC(NC(=S)NC(=O)c2ccccc2Br)C1C` (configuration not stated), 21.1% (active).
